{"source": "PubChem BioAssay AID1533", "about": "(PCMD, 2009)", "target": "dTDP-4-dehydrorhamnose reductase (Mycobacterium tuberculosis (strain ATCC 25618 / H37Rv)) + dTDP-4-dehydrorhamnose 3,5-epimerase (Mycobacterium tuberculosis (strain ATCC 25618 / H37Rv)) (UniProt P9WH09+P9WH11)", "sequence (P9WH09 whole entry, looked up)": "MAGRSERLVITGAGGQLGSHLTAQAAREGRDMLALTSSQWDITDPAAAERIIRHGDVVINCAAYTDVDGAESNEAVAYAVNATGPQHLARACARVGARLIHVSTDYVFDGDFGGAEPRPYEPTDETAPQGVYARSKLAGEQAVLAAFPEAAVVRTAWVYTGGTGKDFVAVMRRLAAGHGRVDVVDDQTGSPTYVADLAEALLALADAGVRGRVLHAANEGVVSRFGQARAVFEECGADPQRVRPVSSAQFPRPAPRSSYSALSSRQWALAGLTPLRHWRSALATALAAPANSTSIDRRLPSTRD", "sequence (P9WH11 whole entry, looked up)": "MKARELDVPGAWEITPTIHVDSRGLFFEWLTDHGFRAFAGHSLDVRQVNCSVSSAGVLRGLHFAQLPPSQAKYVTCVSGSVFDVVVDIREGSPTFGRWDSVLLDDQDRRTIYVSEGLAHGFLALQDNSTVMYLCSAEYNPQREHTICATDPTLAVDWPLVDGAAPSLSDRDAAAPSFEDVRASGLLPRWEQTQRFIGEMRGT", "assay": "M. tuberculosis RmlC/RmlD coupled enzyme inhibitors, primary screen, biochemical, compound mixtures, 384-well, from 1536-well plates (AID 1533)", "details": "RmlC+RmlD coupled enzyme assay, percent inhibition, primary screen in compound mixtures, stronger effect = higher value", "key": {"[1]": {"details": "measured here: mean retest inhibition, at 5.5 µM"}}, "note": "Hit rate of the full screen: of about 160,000 compounds, about 45 (0.03%) were called active. Cut-off read from the data, not from the text of the source: active = inhibition mostly above about 34% (no sharp cut-off); inconclusive = no clear call, values can overlap the other calls; inactive = mostly below about 22%. Many of the other results were omitted from the sample, so actives are more common in it than they were.", "data": [{"smiles": "COc1ccc(C(C(=O)NC(C)(C)C)N(C(=O)Cn2nnc3ccccc32)c2ccc(C(C)=O)cc2)cc1O", "note": "(centres undefined)", "values": [{"measurement": "inhibition", "setting": "at 3.6 µM", "value": "11.7% (inactive)"}]}, {"smiles": "C=CCN1C(=O)C(O)(CC(=O)c2ccccn2)c2ccccc21", "note": "(centres undefined)", "values": [{"measurement": "inhibition", "setting": "at 3.6 µM", "value": "-20.3% (inactive)"}]}, {"smiles": "O=C(NC1C2CC3CC(C2)CC1C3)c1ccc(N2CCNCC2)c([N+](=O)[O-])c1", "note": "(centres undefined)", "values": [{"measurement": "inhibition", "setting": "at 3.6 µM", "value": "-17.8% (inactive)"}]}, {"smiles": "O=C1COc2ccc(C(=O)COC(=O)C3CC(O)CN3S(=O)(=O)c3ccc(Cl)cc3)cc2N1", "note": "(centres undefined)", "values": [{"measurement": "inhibition", "setting": "at 3.6 µM", "value": "-2.3% (inactive)"}]}, {"smiles": "CC(=O)Nc1ccc(NC(=O)CSc2nnc(COc3ccccc3C)n2CC2CCCO2)cc1", "note": "(centres undefined)", "values": [{"measurement": "inhibition", "setting": "at 3.6 µM", "value": "7.46% (inactive)"}]}, {"smiles": "O=S(=O)(c1ccccc1)N1CN(Cc2ccc(F)cc2)c2nc3ccccc3nc21", "values": [{"measurement": "inhibition", "setting": "at 3.6 µM", "value": "-11.9% (inactive)"}]}, {"smiles": "Cn1cc(S(=O)(=O)NC(c2ccccc2)c2ccccc2)c(=O)n(C)c1=O", "values": [{"measurement": "inhibition", "setting": "at 3.6 µM", "value": "-1% (inactive)"}]}, {"smiles": "CCOc1ccc(NS(=O)(=O)c2cc(C)c(C)cc2C)cc1", "values": [{"measurement": "inhibition", "setting": "at 3.6 µM", "value": "-11.4% (inactive)"}]}, {"smiles": "Cc1ccc(/C=N/NC(=O)CSc2ccccn2)o1", "values": [{"measurement": "inhibition", "setting": "at 3.6 µM", "value": "70% (inactive)"}, {"measurement": "inhibition", "setting": "[1]", "value": -5.62, "unit": "%"}]}, {"smiles": "COc1cc(CN2CCNC(=O)C2CC(=O)NCCc2ncccc2C)cc(OC)c1", "note": "(centres undefined)", "values": [{"measurement": "inhibition", "setting": "at 3.6 µM", "value": "-11.4% (inactive)"}]}, {"smiles": "OCC1(Cc2ccccc2C(F)(F)F)CCN(Cc2ccncc2)CC1", "values": [{"measurement": "inhibition", "setting": "at 3.6 µM", "value": "9.49% (inactive)"}]}, {"smiles": "COc1ccc(CCNC(=O)C(=O)Nc2ccc3nc4n(c(=O)c3c2)CCCCC4)cc1OC", "values": [{"measurement": "inhibition", "setting": "at 3.6 µM", "value": "-7.43% (inactive)"}]}, {"smiles": "C=CCC1(C#N)C(=S)NC(C)=C(C(=O)OCC)C1c1ccccc1", "note": "(centres undefined)", "values": [{"measurement": "inhibition", "setting": "at 3.6 µM", "value": "-2.23% (inactive)"}]}, {"smiles": "COc1ccc(NC(=O)CSc2ncnc3[nH]ncc23)cc1", "values": [{"measurement": "inhibition", "setting": "at 3.6 µM", "value": "-14.6% (inactive)"}]}, {"smiles": "CCCCSc1nnc2c(n1)OC=Nc1ccccc1-2", "values": [{"measurement": "inhibition", "setting": "at 3.6 µM", "value": "11.2% (inactive)"}]}, {"smiles": "O=C(Nc1nnc(COc2ccccc2)s1)Nc1ccccc1F", "values": [{"measurement": "inhibition", "setting": "at 3.6 µM", "value": "3.12% (inactive)"}]}, {"smiles": "N#C/C(=C(\\O)C(F)(F)F)c1nnc2n1CCCCC2", "values": [{"measurement": "inhibition", "setting": "at 3.6 µM", "value": "31.1% (inactive)"}, {"measurement": "inhibition", "setting": "[1]", "value": -1.52, "unit": "%"}]}, {"smiles": "OCC(O)CN(c1ccccc1)c1ccccc1", "note": "(centres undefined)", "values": [{"measurement": "inhibition", "setting": "at 3.6 µM", "value": "15.9% (inactive)"}]}, {"smiles": "CCN(CC)CCn1cnc2c1c(=O)n(CCOC(=O)c1cc(OC)c(OC)c(OC)c1)c(=O)n2C", "values": [{"measurement": "inhibition", "setting": "at 3.6 µM", "value": "3.47% (inactive)"}]}, {"smiles": "CC(=O)N1N=C(c2ccncc2)OC1(Cc1ccccc1)Cc1ccccc1", "values": [{"measurement": "inhibition", "setting": "at 3.6 µM", "value": "9.53% (inactive)"}]}, {"smiles": "CN(CC(=O)Nc1ccccc1F)CC(=O)Nc1ccccc1Br", "values": [{"measurement": "inhibition", "setting": "at 3.6 µM", "value": "27.7% (inactive)"}]}, {"smiles": "CN(C)c1ccc(/C=C/C(=O)c2ccc(O)cc2)cc1[N+](=O)[O-]", "values": [{"measurement": "inhibition", "setting": "at 3.6 µM", "value": "44.3% (inactive)"}, {"measurement": "inhibition", "setting": "[1]", "value": 5.01, "unit": "%"}]}, {"smiles": "NC(=O)Cc1ccc2c(c1)[nH]c1ccccc12", "values": [{"measurement": "inhibition", "setting": "at 3.6 µM", "value": "-1.93% (inactive)"}]}, {"smiles": "CCn1c2ccccc2c2cc(NC(=O)Nc3ccc([N+](=O)[O-])cc3C)ccc21", "values": [{"measurement": "inhibition", "setting": "at 3.6 µM", "value": "14.1% (inactive)"}]}, {"smiles": "COc1ccc(OC)c(-n2c(=S)[nH]c3cc(C(=O)N4CCCCC4)ccc3c2=O)c1", "values": [{"measurement": "inhibition", "setting": "at 3.6 µM", "value": "4.34% (inactive)"}]}, {"smiles": "O=S(=O)(Nc1ccc(OC(F)(F)F)cc1)c1cccc2nonc12", "values": [{"measurement": "inhibition", "setting": "at 3.6 µM", "value": "4.95% (inactive)"}]}, {"smiles": "O=c1[nH]c(CSc2ccccc2)nc2c1oc1ccccc12", "values": [{"measurement": "inhibition", "setting": "at 3.6 µM", "value": "2.42% (inactive)"}]}, {"smiles": "Cc1cc(C(=O)Cn2cnc3cc([N+](=O)[O-])ccc3c2=O)c(C)n1CC1CCCO1", "note": "(centres undefined)", "values": [{"measurement": "inhibition", "setting": "at 3.6 µM", "value": "5.54% (inactive)"}]}, {"smiles": "CC1CC1C(=O)OCC(=O)c1c(N)n(C)c(=O)n(C)c1=O", "note": "(centres undefined)", "values": [{"measurement": "inhibition", "setting": "at 3.6 µM", "value": "-8.03% (inactive)"}]}, {"smiles": "CSc1ccccc1NC(=O)CN(C)CC(=O)Nc1cccc(Br)c1", "values": [{"measurement": "inhibition", "setting": "at 3.6 µM", "value": "6.55% (inactive)"}]}, {"smiles": "COc1cc(N/C=C2\\CC(=O)NC(C)=C2C#N)cc(OC)c1OC", "values": [{"measurement": "inhibition", "setting": "at 3.6 µM", "value": "-11.2% (inactive)"}]}, {"smiles": "CCOC(=O)c1ccc(S(=O)(=O)N(CCO)Cc2cc3cc(OC)c(OC)cc3[nH]c2=O)cc1", "values": [{"measurement": "inhibition", "setting": "at 3.6 µM", "value": "-8.54% (inactive)"}]}, {"smiles": "O=C(COc1cc(Cl)c(Cl)cc1Cl)NCCc1ccccn1", "values": [{"measurement": "inhibition", "setting": "at 3.6 µM", "value": "6.74% (inactive)"}]}, {"smiles": "C=CCc1cccc2cc(C(=O)NC3CCCC3)c(=O)oc12", "values": [{"measurement": "inhibition", "setting": "at 3.6 µM", "value": "3.42% (inactive)"}]}, {"smiles": "COc1ccc(N(Cc2ccccc2)S(=O)(=O)c2cccc(C(=O)O)c2)cc1", "values": [{"measurement": "inhibition", "setting": "at 3.6 µM", "value": "1.87% (inactive)"}]}, {"smiles": "O=C(Nc1ccc(-c2ccc3nncn3n2)cc1)C1CCCCC1", "values": [{"measurement": "inhibition", "setting": "at 3.6 µM", "value": "-6.47% (inactive)"}]}, {"smiles": "CN1CCN(C2=NCCO2)CC1", "values": [{"measurement": "inhibition", "setting": "at 3.6 µM", "value": "-5.76% (inactive)"}]}, {"smiles": "CC1=NNC(=O)C1CC(=O)N/N=C/c1ccncc1", "note": "(centres undefined)", "values": [{"measurement": "inhibition", "setting": "at 3.6 µM", "value": "8.8% (inactive)"}]}, {"smiles": "COc1ccc2[nH]c(C(=O)Nc3ccccc3Cl)cc2c1", "values": [{"measurement": "inhibition", "setting": "at 3.6 µM", "value": "-0.28% (inactive)"}]}, {"smiles": "Cc1cc(C(=O)OCC(=O)Nc2nccs2)c2ccccc2n1", "values": [{"measurement": "inhibition", "setting": "at 3.6 µM", "value": "9.68% (inactive)"}]}, {"smiles": "Cn1c(SCC(=O)c2ccc(F)cc2)nnc1-c1ccccn1", "values": [{"measurement": "inhibition", "setting": "at 3.6 µM", "value": "-3.85% (inactive)"}]}, {"smiles": "CCC1CCCCN1C(=O)CSc1nc2c(c(=O)n(C)c(=O)n2C)n1C", "note": "(centres undefined)", "values": [{"measurement": "inhibition", "setting": "at 3.6 µM", "value": "-9.61% (inactive)"}]}, {"smiles": "Cc1ccc(NC(=O)NC2CCCCC2)cc1S(=O)(=O)N1CCOCC1", "values": [{"measurement": "inhibition", "setting": "at 3.6 µM", "value": "-9.91% (inactive)"}]}, {"smiles": "CC(C)(C)NC(=O)/C(=C/c1cccnc1)NC(=O)c1ccco1", "values": [{"measurement": "inhibition", "setting": "at 3.6 µM", "value": "-0.65% (inactive)"}]}, {"smiles": "COc1ccc(C2=NN(C(=O)CCC(=O)O)C(c3cccs3)C2)cc1OC", "note": "(centres undefined)", "values": [{"measurement": "inhibition", "setting": "at 3.6 µM", "value": "-7.36% (inactive)"}]}, {"smiles": "CCOC(=O)c1sc(NC(=O)CSc2n[nH]c(CC)n2)nc1C", "values": [{"measurement": "inhibition", "setting": "at 3.6 µM", "value": "-5.04% (inactive)"}]}, {"smiles": "CC(=O)c1sc(NC(=O)C2=NN(c3ccccc3)C(=O)CC2)nc1C", "values": [{"measurement": "inhibition", "setting": "at 3.6 µM", "value": "-9.61% (inactive)"}]}, {"smiles": "Oc1oc(-c2ccccc2Br)nc1/C=N/c1ccccn1", "values": [{"measurement": "inhibition", "setting": "at 3.6 µM", "value": "2.05% (inactive)"}]}, {"smiles": "CN(C)C(=O)c1nc2ccc(Cl)cn2c1CNCc1cccc(OC(F)(F)F)c1", "values": [{"measurement": "inhibition", "setting": "at 3.6 µM", "value": "10.5% (inactive)"}]}, {"smiles": "Cc1ccc(-c2nn(-c3cccc(F)c3)cc2CNCCc2ccncc2)o1", "values": [{"measurement": "inhibition", "setting": "at 3.6 µM", "value": "-11.7% (inactive)"}]}, {"smiles": "C=CCSc1nnc(NC(=O)c2ccc(NC(C)=O)cc2)s1", "values": [{"measurement": "inhibition", "setting": "at 3.6 µM", "value": "2.48% (inactive)"}]}, {"smiles": "Cc1ccccc1Nc1nc(N)nc(CSc2nnc3ccccn23)n1", "values": [{"measurement": "inhibition", "setting": "at 3.6 µM", "value": "4.62% (inactive)"}]}, {"smiles": "CCCc1nc2oc3c(=O)[nH]cnc3c2c2c1COC(C)(C)C2", "values": [{"measurement": "inhibition", "setting": "at 3.6 µM", "value": "-9.43% (inactive)"}]}, {"smiles": "C/C(=N\\NC(=S)NCc1ccccc1)C1CCCCC1", "values": [{"measurement": "inhibition", "setting": "at 3.6 µM", "value": "5.23% (inactive)"}]}, {"smiles": "Cc1nc2nc(SCC(=O)c3ccccc3)[nH]c2cc1Br", "values": [{"measurement": "inhibition", "setting": "at 3.6 µM", "value": "4.73% (inactive)"}]}, {"smiles": "CN1CCN(c2ncc3c(n2)CC(c2ccccc2F)CC3=O)CC1", "note": "(centres undefined)", "values": [{"measurement": "inhibition", "setting": "at 3.6 µM", "value": "2.14% (inactive)"}]}]}
